In PubChem BioAssay (NCI):
Values joined by “and” are separate entries in the source; they are usually repeats but may differ in a detail not shown here. Equal values may be shown once. This is part of a sample that, as a whole, favours compounds with a hit. Of some 83,000 tested, about 20% had one in any assay.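 Activity criterion: percent growth below 10, measured after cells in 96-well plates were exposed to a single compound concentration for 48 hours.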 Active and inactive are the calls of the source.

Columns and labels:
Test in all cases: NCI-60 one-dose screen, 48 h (100 = growth as untreated, 0 = no growth, -100 = all killed)
Details in all cases: 10 µM unless noted
[1] = tested on: SR leukemia
[2] = tested on: RPMI-8226 leukemia
[3] = tested on: OVCAR-8 ovarian
[4] = tested on: OVCAR-5 ovarian
[5] = tested on: OVCAR-4 ovarian
[6] = tested on: SK-OV-3 ovarian
[7] = tested on: OVCAR-3 ovarian
[8] = tested on: HS 578T breast
[9] = tested on: NCI/ADR-RES ovarian
[10] = tested on: IGROV1 ovarian

SMILES	growth [1]	growth [2]	growth [3]	growth [4]	growth [5]	growth [6]	growth [7]	growth [8]	growth [9]	growth [10]
COc1cc(-c2nccc3cc4c(cc23)OCO4)cc(OC)c1OC	18.5% (inactive) and 35.6% (inactive)	37.5% (inactive)	48.9% (inactive) and 35.2% (inactive)	66.4% (inactive) and 73.5% (inactive)	79.2% (inactive) and 69% (inactive)	23.7% (inactive) and 9.08% (active)	-9.95% (active) and -25.2% (active)	18.7% (inactive) and 53.8% (inactive)	-3.6% (active) and 8.92% (active)	
O=C=NC(c1ccccc1)(c1ccccc1)c1ccccc1	96.2% (inactive)	119% (inactive)	97.4% (inactive)	99.1% (inactive)	115% (inactive)		116% (inactive)	111% (inactive)	109% (inactive)	105% (inactive)
COc1cc2nc(N3CCN(C(=O)C4COc5ccccc5O4)CC3)nc(N)c2cc1OC (stereo not given)	70.4% (inactive) and 83.6% (inactive)	100% (inactive) and 86.9% (inactive) and 102% (inactive)	91.7% (inactive) and 94.7% (inactive) and 101% (inactive)	127% (inactive) and 112% (inactive) and 96.7% (inactive)	92.4% (inactive) and 93.2% (inactive) and 98.9% (inactive)		107% (inactive) and 109% (inactive) and 103% (inactive)	93.7% (inactive) and 118% (inactive)	93.9% (inactive) and 97.6% (inactive) and 110% (inactive)	93.4% (inactive) and 109% (inactive) and 95.6% (inactive)
CC(=O)NC(Cc1ccccc1)C(=O)Oc1ccc2ccccc2c1 (stereo not given)	113% (inactive)	90.2% (inactive)	103% (inactive) and 105% (inactive)	108% (inactive) and 93% (inactive)	101% (inactive) and 97.6% (inactive)		122% (inactive) and 100% (inactive)	98.8% (inactive) and 107% (inactive)	98.4% (inactive) and 105% (inactive)	135% (inactive) and 111% (inactive)
NC(=O)c1ccccc1OCC(O)CO (stereo not given)	94.9% (inactive)	99% (inactive)	104% (inactive)	99.5% (inactive)	103% (inactive)		106% (inactive)	117% (inactive)	119% (inactive)	108% (inactive)
O=C(/C=C\c1ccnc2ccccc12)c1ccc([N+](=O)[O-])cc1	6.51% (active)	31.1% (inactive) and -26.4% (active)	99.1% (inactive) and 73.5% (inactive)	89.4% (inactive) and 96.3% (inactive)	85.3% (inactive) and 63.1% (inactive)	95% (inactive) and 89.6% (inactive)	100% (inactive) and 87.8% (inactive)	107% (inactive) and 88.6% (inactive)	81.6% (inactive) and 67.4% (inactive)	
CCOc1ccc(Nc2c3ccccc3nc3ccccc23)cc1	81.6% (inactive) and 7.88% (active) and -40.6% (active)	81.3% (inactive) and 18% (inactive) and -19.7% (active)	83.6% (inactive) and 22.9% (inactive) and 36.9% (inactive)	90.8% (inactive) and 29.4% (inactive) and 47.8% (inactive)	90.9% (inactive) and 36.4% (inactive) and 37.9% (inactive)	96.6% (inactive) and 30.7% (inactive) and 40.5% (inactive)	96.5% (inactive) and 17.9% (inactive) and 35.1% (inactive)	88.5% (inactive) and 60.2% (inactive) and 61.7% (inactive)	82.8% (inactive) and 22.6% (inactive) and 16.8% (inactive)	
C#CCN(C)Cc1ccccc1	108% (inactive) and 101% (inactive)	98.2% (inactive) and 107% (inactive)	101% (inactive) and 98% (inactive)	116% (inactive)	112% (inactive) and 114% (inactive)	104% (inactive) and 103% (inactive)	111% (inactive) and 104% (inactive)	119% (inactive) and 96.1% (inactive)	101% (inactive) and 102% (inactive)	
NC(=O)NO	54.6% (inactive)	98.8% (inactive) and 42.1% (inactive)	99.8% (inactive)	108% (inactive) and 45.8% (inactive)	105% (inactive) and 59.5% (inactive)		110% (inactive) and 70.1% (inactive)	109% (inactive) and -24.6% (active)	99.4% (inactive) and 87.4% (inactive)	104% (inactive) and 47% (inactive)
O=C(Nc1ccc(Br)cc1)c1cc(Br)ccc1O	1.42% (active)	16.9% (inactive) and -8.2% (active)	22.5% (inactive) and 20.5% (inactive)	30.4% (inactive) and 17.4% (inactive)	9.76% (active) and 24.8% (inactive)	4.48% (active) and -11.3% (active)	-18.3% (active) and -5.1% (active)		4.45% (active) and -5.6% (active)	
COc1ccc2cc3[n+](cc2c1OC)CCc1cc2c(cc1-3)OCO2	50% (inactive) and 68.8% (inactive)	60.4% (inactive) and 43.8% (inactive)	44.8% (inactive)	70.5% (inactive)	47.8% (inactive) and 79.1% (inactive)	88.1% (inactive) and 104% (inactive)	55.4% (inactive) and 54.2% (inactive)	79.6% (inactive) and 73.5% (inactive)	99% (inactive) and 101% (inactive)	
NC(=O)C1CC2C=CC1C2 (stereo not given)	112% (inactive) and 105% (inactive)	144% (inactive) and 87.5% (inactive)	97% (inactive) and 95.1% (inactive)	89.8% (inactive) and 95.3% (inactive)	107% (inactive) and 120% (inactive)		93.2% (inactive) and 106% (inactive)	110% (inactive) and 94.3% (inactive)	108% (inactive) and 102% (inactive)	70.1% (inactive) and 87.3% (inactive)
C[N+](C)(C)CN1C(=O)c2ccccc2C1=O	83.8% (inactive)	106% (inactive)	97.4% (inactive)	105% (inactive)	101% (inactive)	98.1% (inactive)	109% (inactive)		112% (inactive)	
c1ccc(NCc2ccc3c(c2)OCO3)cc1	92.5% (inactive) and 92.2% (inactive)	99.6% (inactive) and 93.7% (inactive)	98.1% (inactive)	110% (inactive) and 98% (inactive)	106% (inactive) and 108% (inactive)		103% (inactive) and 105% (inactive)	109% (inactive) and 104% (inactive)	106% (inactive) and 105% (inactive)	118% (inactive) and 102% (inactive)
O=C1c2ccccc2C(=O)c2c(NCCNCCO)ccc(NCCNCCO)c21	57.6% (inactive) and 5.34% (active) and -17.9% (active)	55.6% (inactive) and 54% (inactive) and 33.8% (inactive)		-51.8% (active) and 43.9% (inactive) and 35.5% (inactive)	-16.3% (active) and 1.58% (active) and 1.59% (active)	-4.52% (active) and 27.8% (inactive) and 34.9% (inactive)	64.1% (inactive) and 44.1% (inactive)	-20.7% (active) and -14.7% (active) and 30.7% (inactive)	-24.9% (active) and 93.1% (inactive) and 102% (inactive)	29.1% (inactive) and 16.9% (inactive)
O=[N+]([O-])c1ccc2nc3c4ccccc4c4ccccc4c3nc2c1	56.6% (inactive)	59.4% (inactive)	65.9% (inactive)	91.7% (inactive)	8.96% (active)		72.9% (inactive)		58.9% (inactive)	58.8% (inactive)
COc1ccc2nc(Cl)cc(C)c2c1	88.2% (inactive) and 82.3% (inactive)	95.6% (inactive) and 109% (inactive)	101% (inactive) and 47.4% (inactive)	93.7% (inactive) and 93.4% (inactive)	99.2% (inactive) and 91.8% (inactive)		119% (inactive)	113% (inactive)	98.9% (inactive) and 102% (inactive)	108% (inactive) and 132% (inactive)
